Screening data from PubChem.
The list is not random: actives were taken first. Their share in the collection is about 2.8%.
N-glyco inh = increase of ERlucT glycosylation luciferase signal, primary screen, N-linked glycosylation inhibitor project, D54 ERlucT cells, luminescence, set 2 | AID 588692, 2011 | reporter increase, % at 12.5 µM | hit rate 0.23% among 360,000 | D54 ERlucT glycosylation luciferase reporter, 24 h; percent of 100 nM tunicamycin response;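 active means mean luciferase reporter signal, scaled so untreated is 0 and the glycosylation-blocking control 100, at or above a set limit in every replicate; inconclusive means mean reaches the limit but not every replicate does; inactive means mean below the limit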;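 further: luciferase carries N-glycosylation sites so blocking glycosylation raises the light; 0% = median of neutral control wells and 100% = median of 100 nM tunicamycin wells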
Shn3 inh set2 = reduction of Shn3 3'UTR firefly luciferase signal, primary screen, Schnurri-3 inhibitor project, cell-based, Clone20 osteoblasts, set 2; Clone20 osteoblast Shn3 3'UTR firefly luciferase, 24 h; inhibition, % at 12.5 µM; hit rate 0.52% among 360,000;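 active means mean inhibition of at least 75% with every replicate also reaching 75%; inconclusive means mean inhibition at least 75% but some replicate below; inactive means mean inhibition below 75%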;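 further: 0% = median of neutral control wells and 100% = pilot-screen positive control compound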
PAX8 inh HTS = inhibitors of PAX8-driven TPO luciferase reporter, primary screen, RMG-I cells, single concentration. SteadyGlo, 24 h. inhibition, % at 12.6 µM. hit rate 1.2% among 360,000. AID 652154, 2013;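 active means mean replicate inhibition at least 60% with every replicate also reaching 60%; inconclusive means only one of the two criteria is met; inactive means mean below 60% and not all replicates reaching 60%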;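 further: luciferase light reporting Pax8 driven TPO promoter activity; plate controls were median of neutral control wells for no effect and mitoxantrone controls for full effect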
EBV LMP1 NFkB = EBV LMP1-driven NF-kappaB luciferase reporter inhibitors, primary screen, cell-based, luminescence, single point | inhibition, % at 12.5 µM | LMP1-induced NF-kappaB luciferase reporter cells | hit rate 0.69% among 350,000; in the data active means inhibition above about 41%; inconclusive means no clear call, values can overlap the other calls;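 further: 0% = neutral control wells and 100% = reference inhibitor control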
NSD2 HMT inh = NSD2 histone methyltransferase inhibitors, primary screen, biochemical, AlphaScreen, single concentration, set 2; NSD2 peptide methylation, 120 min; inhibition, % at 12.5 µM; hit rate 0.54% among 310,000; AID 743445, 2014; Histone-lysine N-methyltransferase NSD2 (Homo sapiens), O96028; in the data active means inhibition above about 50%
HIV Env fusion = inhibitors of HIV-1 Env-driven cell-cell fusion, primary screen, HeLa-JRFL effector, CEM21 target cells, luciferase; hit rate 1.1% among 360,000; inhibition, % at 12.3 µM;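 active means mean replicate inhibition score of at least 50 and every replicate individually at or above 50; inconclusive means only one of the two criteria met; inactive means mean below 50 and not all replicates reaching 50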;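 further: 0% = plate neutral controls and 100% = maraviroc near 300 nM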
The depositor's hits bear a star; ? = inconclusive; nt = not tested or not shown; [ ] = another dose, or the depositor's remark.

SMILES | N-glyco inh | Shn3 inh set2 | PAX8 inh HTS | EBV LMP1 NFkB | NSD2 HMT inh | HIV Env fusion
Cn1cnc(S(=O)(=O)N2[C@@H]3CNC[C@H]2C3c2ccc(-c3ccc(F)cc3)cc2)c1 (stereo not given in full) | nt | nt | -1 | nt | nt | nt
COc1ccc(OCc2cccc(C(=O)Nc3cc(C)on3)c2)cc1 | -7 | 14 | 96* | 81* | 0 | -43
CCC(=O)N(C)C[C@@H]1Oc2cc(-c3ccc(C#N)cc3)ccc2S(=O)(=O)N([C@H](C)CO)C[C@H]1C | nt | nt | nt | nt | nt | 2[16.7 µM]
Cc1ccc(NC(=O)C2CC(=O)N/C(=N/N=C/c3ccco3)S2)cc1C (stereo not given) | -2 | -7 | 118* | -26 | 0 | nt
COc1ccc(NC(=O)Nc2ccc3c(c2)[C@@H]2C[C@H](CC(=O)NCc4ccc(-c5ccccc5)cc4)O[C@@H](CO)[C@@H]2O3)cc1 | nt | nt | ? | nt | nt | 32[16.7 µM]
CCCCCCCC[n+]1cccc2c3ccccc3ccc21 | ? | 80 | 82* | 33 | 2 | 84*
Cc1ccccc1OCc1nnc(SCc2cc(=O)[nH]c3ccccc23)n1-c1ccccc1 | -5 | 3 | 71* | 7 | 1 | nt
CC(=O)Nc1ccc2c(c1)C(=O)N(C)[C@H]1CC[C@H](CC(=O)NCC3CCCCC3)O[C@@H]1CO2 | nt | nt | -3 | nt | nt | 11[16.7 µM]
COc1ccccc1CNS(=O)(=O)c1cc(CN2C(=O)c3cccnc3C2=O)ccc1OC | 2 | 1 | 3 | 5 | -3 | -25
Cc1ccc(S(=O)(=O)N(C)C[C@H]2Oc3cc(-c4cccc(F)c4)ccc3S(=O)(=O)N([C@H](C)CO)C[C@@H]2C)cc1 | nt | nt | 23 | nt | nt | 25[16.7 µM]
C/C=C/c1cccc(-c2nc(C(=O)N(C)C)cc3c2[C@H](CCO)N([S@@](=O)C(C)(C)C)C3)c1 | nt | nt | -17 | nt | nt | -2[16.7 µM]
CCCN(CCC)CCCNC(=S)Nc1ccc2nc(N3CCN(C)CC3)cc(C)c2c1 | 3 | 4 | 25 | -12 | 35 | -9
COc1ccc2[nH]c(-c3ccc(C)cc3)cc(=O)c2c1 | -17 | 33 | nt | 43* | nt | nt
O=C(C[C@@H]1C/C=C\C[C@@H](NC(=O)OCC2c3ccccc3-c3ccccc32)C(=O)OC[C@@H](Cc2ccccc2)NC1=O)NCCO | 2 | 58 | 8 | 9 | nt | 16
O=C1CC(Sc2nnnn2-c2ccccc2)C(=O)N1c1cccc(Cl)c1 (stereo not given) | -1 | 90* | nt | -7 | nt | nt
Oc1ccc(-c2csc(Nc3ccccn3)n2)cc1O | -8 | -75 | -37 | 6 | 31 | -110
CC(C)=CCC/C(C)=C/CNC(=O)CC1C[C@H](C(=O)N2CCOCC2)[C@@]2(C)c3[nH]c4ccccc4c3CCN2C1=O (stereo not given in full) | -2 | 68 | 44 | -2 | nt | -23
O=[N+]([O-])c1ccc(NN=Cc2cccc3ccccc23)nc1 | -4 | -25 | -10 | -21 | -1 | -13
CCOC(=O)/C(=C\c1ccc(OC(F)F)cc1)C1=Nn2c(nnc2-c2ccc(Cl)cc2)SC1 | ? | 95* | nt | -10 | nt | nt
O=C1NC(=O)C(=CC=Cc2ccccc2)S1 | -1 | -27 | -103 | -32 | 8 | -4
CO[C@H]1CN(C)C(=O)c2ccc(NS(=O)(=O)c3ccc(Cl)cc3)cc2OC[C@H](C)N(C)C[C@@H]1C | nt | nt | -14 | nt | nt | nt
CN1C(=O)c2cc(NC(=O)c3ccccc3F)ccc2OC[C@@H]2O[C@@H](CC(=O)NCc3ccc4c(c3)OCO4)CC[C@H]21 | nt | nt | -13 | nt | nt | -13[16.7 µM]
CC(C)CCNC(=O)CCCOc1cc(=O)n(C)c2ccccc12 | 31* | -9 | -16 | -3 | -2 | -237
O=C(Nc1cccc(O)c1)c1cccc(S(=O)(=O)Nc2cccc(O)c2)c1 | 4 | -1 | 38 | 49* | -2 | 8
Cc1cc(N2CCN(Cc3ccccc3)CC2)n2nc(C)c(-c3ccccc3)c2n1 | -3 | 24 | nt | 5 | -12 | 63*
SMILES | N-glyco inh | Shn3 inh set2 | PAX8 inh HTS | EBV LMP1 NFkB | NSD2 HMT inh | HIV Env fusion
Nc1nc2ccc(S(=O)(=O)N3CCCCC3)cc2s1 | 1 | -16 | 2 | -19 | nt | -5
COc1ccc([Si](C)(C)[C@H]2[C@H](CCn3cc(CCO)nn3)O[C@@]3(C(=O)N(Cc4cccc(N5CCOC5=O)c4)c4ccccc43)[C@@H]2C)cc1 | nt | nt | 83* | nt | nt | 16[16.7 µM]
CN(C)c1ncnc2c1C(c1ccccc1)C(C)(C)O2 (stereo not given) | 1 | 96* | -3 | 8 | 0 | 10
O=C1CN(Cc2ccc(F)cc2)C[C@H]2[C@@H](c3ccc(Br)cc3)[C@@H](CO)N12 | nt | nt | 6 | nt | nt | nt
CN(CC1CCCO1)S(=O)(=O)c1ccc(C(=O)Nc2nc(-c3ccccn3)cs2)cc1 (stereo not given) | -7 | 90* | nt | 27 | nt | nt
CN1/C(=C\C(=O)COC(=O)c2nccnc2N)C(C)(C)c2ccccc21 | -3 | 0 | 8 | 2 | 1 | 58*
O=C(N[C@H]1CC[C@H](CCNC(=O)c2cnccn2)O[C@H]1CO)c1ccc2c(c1)OCO2 | nt | nt | -6 | nt | nt | 1[16.7 µM]
C[C@@H]1CN([C@@H](C)CO)S(=O)(=O)c2ccc(C3=CCCCC3)cc2O[C@@H]1CN(C)Cc1ccccc1F | nt | nt | nt | nt | nt | 42[16.7 µM]
O=C(Nc1ccc(OCC(=O)N2CCOCC2)cc1)c1cncc(Br)c1 | -6 | -7 | -52 | 11 | 2 | 57*
CC1=C(C(N)=O)C(c2cccnc2)n2nc(SCc3ccccc3Cl)nc2N1 (stereo not given) | 0 | -29 | nt | 3 | nt | nt
C/C=C/c1ccc([C@@H]2[C@@H](CNC(=O)CC)N(C(=O)COC)[C@H]2CO)cc1 | nt | nt | -26 | nt | nt | nt
Cc1cc(C(=O)COC(=O)c2n[nH]c(=O)c3ccccc23)c(C)n1C | -1 | -80 | -29 | -17 | 0 | nt
Cc1cccc(/C=C2/Sc3ccc(C(=O)NCCCN4CCOCC4)cc3NC2=O)c1 | -7 | -10 | 12 | -7 | -2 | -7
CNC(=O)C[C@H]1CC[C@@H]2[C@H](COC[C@H](O)CN2Cc2ccncc2)O1 | nt | nt | 1 | nt | nt | nt
O=C(C[C@H]1CC[C@H]2[C@@H](COC[C@@H](O)CN2Cc2ccncc2)O1)NCC1CC1 | nt | nt | 9 | nt | nt | nt
